GALR2 agonist – activates the human galanin receptor 2; O43603; GALR2-expressing cells, agonist activation read-out; activation, % (test concentration not listed); 140,000 tested, 0.48% active; in the data active = activation above about 5%, passing the limit was not always enough;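 also: 0% = vehicle buffer wells and 100% = reference agonist at full effect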
Smad3 inh – Smad3 (human) transcription factor binding inhibition; TR-FRET Smad3/Dy647-FoxH1 peptide binding, europium anti-His; P84022; inhibition, % at 25 µM; 88,000 tested, 0.29% active;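 active = compounds that reduce the energy-transfer binding signal between the protein and its labelled peptide by more than half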;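 also: 0% = Smad3 plus labelled peptide maximal FRET and 100% = peptide-only background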
S1P2 ag – activates the human S1P2 receptor | 97,000 tested, 0.46% active | activation, % at 4.5 µM | S1P2-expressing cell line, agonist reporter read-out | O95136; in the data active = activation above about 16%;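 also: 0% = vehicle low control and 100% = maximal reference agonist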
Target sequence (O95136 whole entry, looked up): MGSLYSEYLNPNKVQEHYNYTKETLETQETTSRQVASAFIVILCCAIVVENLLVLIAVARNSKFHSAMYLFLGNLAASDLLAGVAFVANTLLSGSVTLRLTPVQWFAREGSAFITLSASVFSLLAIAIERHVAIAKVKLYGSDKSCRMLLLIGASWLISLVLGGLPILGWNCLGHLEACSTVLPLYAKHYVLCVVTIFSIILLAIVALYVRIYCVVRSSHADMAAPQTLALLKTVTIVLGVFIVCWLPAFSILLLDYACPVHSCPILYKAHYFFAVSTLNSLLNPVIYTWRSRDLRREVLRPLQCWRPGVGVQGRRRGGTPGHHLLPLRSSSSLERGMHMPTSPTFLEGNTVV
MT1-MMP txn act – MT1-MMP promoter transcription activation. HT1080 MT1-MMP promoter luciferase reporter, luminescence, overnight; stronger effect = higher value. activation factor at 10 µM. 86,000 tested, 0.16% active. AID 750;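 active = activation factor of at least 2 for MT1-MMP transcription at 10 µM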
S1P2 blocker – blocks the human S1P2 receptor | O95136 | 97,000 tested, 0.21% active | inhibition, % at 5 µM | cell-based S1P2 antagonist assay, inhibition at 5 uM | AID 736; in the data active = inhibition above about 45%;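 also: CRE beta-lactamase reporter cells expressing human S1P2 stimulated with S1P; 0% = agonist at EC80 alone and 100% = agonist plus reference antagonist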
GALR2 antag – blocks the human galanin receptor 2; inhibition, % at 4 µM; O43603; GALR2-expressing cells, antagonist mode; AID 828; 140,000 tested, 0.39% active; in the data active = inhibition above about 27%;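 also: cells stimulated with galanin 1-16 at roughly its EC80; 0% = agonist challenge control and 100% = basal control without agonist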
GALR2 agon conf – confirmation of human galanin receptor 2 (GALR2) agonists; 460 tested, 10% active; shares compounds with GALR2 agonist; GALR2-expressing cells, agonist activation; activation, % at 5.6 µM; in the data active = activation above about 8.4%;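 also: 0% = buffer-only vehicle wells and 100% = full reference agonist response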
BLA act counter – beta-lactamase activation, GALR2 counterscreen; activation, % at 5.6 µM; CHO NFAT-bla reporter, beta-lactamase FRET activation; shares compounds with GALR2 agonist; AID 865; 460 tested, 10% active;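 active = activation above the screen-wide mean activation plus 3 SD, cut at about 8% in these data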;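 also: 0% = DMSO with PBS wells and 100% = thapsigargin positive control wells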
* hit, by the source's call. Hits are enriched below; roughly 1.4% of the tested compounds scored in any of these assays.

`COC(=O)c1ccc(C(NC(=O)OCc2ccccc2)/C(F)=C/[C@@H](C)C(=O)N2CCN(C)CC2)cc1` (some centres undefined) gave MT1-MMP txn act 1.5.
`CC1(C)CC(=O)C=C(Nc2ccc(S(N)(=O)=O)cc2)C1` gave GALR2 agonist 40.9*, Smad3 inh 0.1, S1P2 ag -11.2, MT1-MMP txn act 1, S1P2 blocker -13.4, GALR2 antag 7.2, GALR2 agon conf -0.8 and BLA act counter -2.3.
C/C(=N\NC(=O)c1ccncc1)c1cc2ccccc2oc1=O was read as GALR2 agonist -0.1 and GALR2 antag 4.9.
O=C1CSC(=Nc2cc(Cl)ccc2Cl)N1 was read as GALR2 agonist 27.4*, Smad3 inh -2.8, S1P2 ag -7.0, MT1-MMP txn act 1.1, S1P2 blocker -0.8, GALR2 antag 15.1, GALR2 agon conf -0.3 and BLA act counter -1.4.
CC(=O)Nc1ccc(Nc2ncnc3c2cnn3-c2cccc(C)c2)cc1 was read as GALR2 agonist -1.3, S1P2 ag -7.3, MT1-MMP txn act 1.3, S1P2 blocker -7.1 and GALR2 antag 2.7.
For COCCn1c(N)c(C(=O)NCc2cccs2)c2nc3ccccc3nc21 the results were GALR2 agonist 10.9*, Smad3 inh 8.2, S1P2 ag 14.0, MT1-MMP txn act 1.1, S1P2 blocker -33.2, GALR2 antag -3.1, GALR2 agon conf 4.5 and BLA act counter 10.3*.
Screening Cc1ncn(-c2ccccc2O)c1C returned Smad3 inh 20.1.
For Cc1c(Cl)c([N+](=O)[O-])nn1CC(=O)NC12CC3CC(CC(C3)C1)C2 the results were GALR2 agonist 38.3*, S1P2 ag -1.9, S1P2 blocker -20.4, GALR2 antag -17.7, GALR2 agon conf -0.2 and BLA act counter -0.3.
`COc1cc(-c2noc(CCCC(=O)NC3CCCCC3)n2)cc(OC)c1OC` gave GALR2 agonist 25.9*, Smad3 inh 16.4, S1P2 ag -5.7, MT1-MMP txn act 1, S1P2 blocker -3.1, GALR2 antag -5.1, GALR2 agon conf -0.5 and BLA act counter -0.6.
N[C@@H](CSC1(c2ccc(Cl)cc2)c2ccccc2-c2ccccc21)C(=O)O was read as Smad3 inh -9.0.
`CCOC(=O)/C(=N/Nc1ccccc1)c1csc(Nc2ccccc2)n1` gave GALR2 agonist 55.9*, Smad3 inh 12.2, S1P2 ag -4.4, MT1-MMP txn act 1, S1P2 blocker -27.2, GALR2 antag -11.1, GALR2 agon conf -0.8 and BLA act counter -1.5.
Screening N[C@@H](CSCc1ccc(I)cc1)C(=O)O returned Smad3 inh -3.7.
Cn1nc(OC(=O)Nc2ccc(F)cc2)cc1C(F)(F)F was read as GALR2 agonist 62.3*, Smad3 inh 3.7, S1P2 ag -6.5, MT1-MMP txn act 1.4, S1P2 blocker -1.7, GALR2 antag -2.3, GALR2 agon conf -1.2 and BLA act counter -2.5.
For CCCn1c(OC)nc2c1c(=O)n(C)c(=O)n2C the results were GALR2 agonist -2.9, Smad3 inh -3.8, MT1-MMP txn act 1 and GALR2 antag 6.8.
Screening Cc1nn(Cc2c(Cl)cccc2Cl)c(C)c1NC(=O)c1sc2ccccc2c1Cl returned GALR2 agonist 11.5*, S1P2 ag -0.2, S1P2 blocker -11.6, GALR2 antag -4.3, GALR2 agon conf 5.5 and BLA act counter -0.3.
Screening CC(=O)NNC(=O)CCC(=O)Nc1ccccc1 returned GALR2 agonist 17.4*, S1P2 ag -4.9, S1P2 blocker -17.5, GALR2 antag -1.0, GALR2 agon conf -0.7 and BLA act counter -2.2.
CCOC(=O)/C(=C\Nc1ccccc1C(F)(F)F)Sc1ncc(C(F)(F)F)cc1Cl was read as GALR2 agonist 10.4, Smad3 inh -10.7, S1P2 ag -3.1, MT1-MMP txn act 1.2, S1P2 blocker -10.7, GALR2 antag -8.4, GALR2 agon conf -1.1 and BLA act counter -3.0.
CC1=C(C)CC(C(=O)NNC(=O)c2cccc(Cl)c2)C(C(=O)O)C1 (centres undefined) was read as GALR2 agonist 8.2*, GALR2 antag 5.7, GALR2 agon conf -1.0 and BLA act counter -0.9.
Cc1cc(/C=N/n2cnnc2)c(C)n1-c1ccc(Cl)cc1 was read as GALR2 agonist 0.4 and GALR2 antag -11.0.
Screening N#Cc1c(N)n(CCc2ccc(F)cc2)c2nc3ccccc3nc12 returned GALR2 agonist 15.0*, Smad3 inh -5.5, S1P2 ag 15.6, MT1-MMP txn act 0.9, S1P2 blocker -30.0, GALR2 antag -18.8, GALR2 agon conf 4.0 and BLA act counter 9.4*.
`O=C(O)CCSCc1ccccc1` gave Smad3 inh -3.8.
For Cc1cc(C)c2c(N)c(C(=O)NCC3CCCCC3)sc2n1 the results were GALR2 agonist 27.8*, Smad3 inh -21.9, S1P2 ag -3.7, MT1-MMP txn act 1.4, S1P2 blocker -20.8, GALR2 antag 3.0, GALR2 agon conf -0.2 and BLA act counter -0.5.
N#Cc1cc2c(=O)n3ccccc3nc2n(CCN2CCOCC2)c1=O was read as Smad3 inh 0.3 and MT1-MMP txn act 1.
Screening O=C1CC(c2ccc(S(=O)(=O)NCc3ccncc3)cc2)CN1 (centres undefined) returned GALR2 agonist -2.8, Smad3 inh -19.5, S1P2 ag 0.5, MT1-MMP txn act 1.1, S1P2 blocker 13.6 and GALR2 antag 6.5.
For C=CCOC(=O)C1=C(C)NC(C)=C(C(=O)OCC=C)C1c1cn(-c2ccccc2)nc1-c1ccco1 the results were GALR2 agonist 5.1* and GALR2 antag -1.4.
CCOC(=O)COn1c(=O)c(C)[n+]([O-])c2ccccc21 was read as GALR2 agonist 31.2*, Smad3 inh -0.8, S1P2 ag -3.6, MT1-MMP txn act 1.2, S1P2 blocker -12.4, GALR2 antag -2.8, GALR2 agon conf -0.3 and BLA act counter -3.0.
OC[C@H](CCc1c[nH]c2ccccc12)c1c[nH]c2ccccc12 was read as Smad3 inh 3.7.
Screening NC(=O)NCCS[C@H]1CCCC[C@@H]1O returned Smad3 inh 11.7.
Screening O=C(CN1CCCCC1)Nc1cc(Cl)ccc1Cl returned GALR2 agonist 180.2*, Smad3 inh -10.7, S1P2 ag -6.6, MT1-MMP txn act 1.1, S1P2 blocker -24.8, GALR2 antag 1.4, GALR2 agon conf -0.5 and BLA act counter -0.1.
Cn1nc(C(=O)NCc2ccc(F)cc2)c2ccccc2c1=O was read as GALR2 agonist -0.4, Smad3 inh -11.2, S1P2 ag -11.4, MT1-MMP txn act 1, S1P2 blocker 23.6 and GALR2 antag 10.1.
Screening CC(Sc1cccc2cccc(C(=O)O)c12)C(=O)O (centres undefined) returned GALR2 agonist -1.7, Smad3 inh -0.3, S1P2 ag -4.5, MT1-MMP txn act 1, S1P2 blocker -7.5 and GALR2 antag 15.5.
N=c1oc2ccccc2cc1-c1nc(-c2ccccc2)cs1 was read as GALR2 agonist 19.7*, GALR2 antag 1.5, GALR2 agon conf 2.9 and BLA act counter 5.4.

Screening data as filed in PubChem BioAssay.
